Shown is part of a subset that was picked to be rich in hits.
MgrA DNA FP: S. aureus MgrA activity modulators, primary screen, biochemical, S. aureus Newman, fluorescence polarization; MgrA-DNA binding; inhibition, % (no concentration beside the values); 0.13% of 84,000 active; in the data active means inhibition above about 30%, passing the limit was not always enough;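 further: 0% = protein plus DNA without compound and 100% = DNA alone without protein; higher means less MgrA bound to DNA so lower polarization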
Starred values were filed as active, the others as inactive.

SMILES	MgrA DNA FP
CO[C@@H]1C[C@@H](C[C@H]2CC[C@H](C)[C@H]([C@@H](C)C(=O)O)O2)O[C@]2(O[C@](C)([C@H]3CC[C@@](C)([C@@H]4O[C@@H]([C@H]5O[C@@](O)(CO)[C@H](C)C[C@@H]5C)C[C@@H]4C)O3)C[C@H]2C)[C@@H]1C	1
Cc1ccccc1N1CCNCC1	0
CN1CCc2[nH]c(=S)c(C#N)c(-c3ccccc3)c2C1	10
CC[n+]1c(-c2ccccc2)c2cc(N)ccc2c2ccc(N)cc21	58*
O=C1NC(=S)N(c2ccc(Br)cc2)C(=O)/C1=C\c1ccc(-c2ccccc2C(=O)O)o1	16
CCNC1(c2cccc(Cl)c2)CCC1	-2
CN1CCc2c(C#N)c(N)n(N)c(=S)c2C1	161*
C=CCN1C(=O)/C(=C/c2ccco2)C(=O)NC1=S	38
CN1CCc2c(C#N)c(Cl)nc(NCc3ccccc3)c2C1	-1
O=C1OCCC1Sc1ccc(Cl)cc1 (stereo unspecified)	1

Compound activity from PubChem.
